Screens deposited in PubChem BioAssay by National Center for Advancing Translational Sciences (NCATS).
The list is not random: actives were taken first. Their share in the collection is about 4.8%.
USP2a block: USP2a (human) protease inhibition | AID 463254 | USP2 core, Ub-CHOP2 coupled fluorogenic reporter, 485/531 | O75604 | Potency, µM (doses to about 38.3 µM), for inactives: top-dose activity change, negative = inhibition, most hits filed as inhibitors | actives 0.01% (n = 330,000);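 note: potency is the fitted concentration of half-maximal effect; plate controls were DMSO wells for no effect and full inhibition by NEM control for full effect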
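USP2 core (10nM final) preincubated 30min RT with compound in 20mM Tris-HCl pH 8.0, 2mM CaCl2, 2mM beta-mercaptoethanol, 0.05% CHAPS; 25nM Ub-CHOP2 plus 25nM reporter substrate added, fluorescence (Ex485/Em531) read after 60min.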
ATXN2 expr inh: ATXN2 expression inhibition | HEK-293 ATXN2-luciferase reporter, luminescence, 24 h | Potency, µM (doses to about 57 µM), without a hit: top-dose activity change, negative = inhibition, usual class: inhibitors | actives 0.72% (n = 360,000) | AID 1745845; note: potency is the fitted concentration of half-maximal effect; % is set by controls: 0 for no effect and ±100 for the full control effect; nearly all actives have a fitted effect of over 55% in size
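ATXN2-luciferase reporter cells (luciferase flanked by upstream and downstream ATXN2 gene portions) were treated 24 h at 37 °C with compounds at up to 57 uM. SteadyGlo luminescence gave expression; GF-AFC fluorescence gave viability.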
IL-1B inflam inh: inhibitors of inflammasome signaling (IL-1 beta secretion) | activity change, % at 57.5 µM | actives 4.7% (n = 360,000) | AID 743279 | THP-1 LPS/ATP IL-1B secretion, AlphaLISA, 16 h; stronger effect = lower value; in the data active = activity change below about -50%; inconclusive = mostly about -30% to -49%; note: % is set by controls: 0 for no effect and ±100 for the full control effect
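THP-1 cells pretreated 1 hr with compounds (up to 57.5 uM final), then stimulated with LPS (250 ng/mL final) plus ATP (1.25 mM final); secreted IL-1B measured by AlphaLISA after 16 hr, decreased signal indicating inhibition.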
S2 tox: reduces viability in counter-screen for ATXN expression inhibitors | S2 cells (HEK-293 line with an ATXN2-luciferase reporter) viability, CellTiter-Fluor protease fluorescence, 24 h | Potency, µM (series often up to 56.7 µM), usual class: cytotoxic | actives 0.49% (n = 400,000); note: potency is the fitted concentration of half-maximal effect; nearly all actives have a fitted effect of over 40% in size
USP1-UAF1 inh: inhibitors of human USP1/UAF1 deubiquitinase; actives 0.23% (n = 390,000); Potency, µM (titrated, usually from 57.1 µM), inactives show at the top dose activity change, negative = inhibition, hits mostly inhibitors; recombinant USP1/UAF1, Ub-Rhodamine cleavage fluorescence; note: potency is the fitted concentration of half-maximal effect; % is set by controls: 0 for no effect and ±100 for the full control effect; nearly all actives have a fitted effect of over 60% in size
Target sequence (O94782 whole entry, looked up): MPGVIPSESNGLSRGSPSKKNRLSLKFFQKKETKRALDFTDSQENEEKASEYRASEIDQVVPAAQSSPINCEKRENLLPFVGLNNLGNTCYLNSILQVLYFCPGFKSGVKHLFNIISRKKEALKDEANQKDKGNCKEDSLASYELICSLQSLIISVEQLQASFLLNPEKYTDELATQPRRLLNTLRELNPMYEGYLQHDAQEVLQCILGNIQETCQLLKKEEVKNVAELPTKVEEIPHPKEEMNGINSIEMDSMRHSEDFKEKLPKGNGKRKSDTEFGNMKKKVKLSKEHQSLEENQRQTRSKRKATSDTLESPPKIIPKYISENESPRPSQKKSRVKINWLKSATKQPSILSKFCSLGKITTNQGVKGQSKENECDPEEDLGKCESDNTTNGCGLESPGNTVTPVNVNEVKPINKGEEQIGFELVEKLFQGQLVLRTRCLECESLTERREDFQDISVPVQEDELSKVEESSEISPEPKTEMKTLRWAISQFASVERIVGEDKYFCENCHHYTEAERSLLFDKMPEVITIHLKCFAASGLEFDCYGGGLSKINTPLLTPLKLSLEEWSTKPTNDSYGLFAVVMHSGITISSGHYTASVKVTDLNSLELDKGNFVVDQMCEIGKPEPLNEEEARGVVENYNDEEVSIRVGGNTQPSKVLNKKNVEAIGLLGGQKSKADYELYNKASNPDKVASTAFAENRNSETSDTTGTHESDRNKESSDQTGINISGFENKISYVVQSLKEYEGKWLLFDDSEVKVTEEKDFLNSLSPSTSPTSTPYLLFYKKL
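USP1/UAF1 complex at 1 nM was preincubated with compound for 15 min at room temperature, then Ub-Rho substrate (150nM final) was added. Fluorescence (480/540 nm) was read kinetically, 6 reads every 60 seconds.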
* marks the source's active call; other numbers are inactive results; [ ] = remark or other dose. Unless noted, calls come from the whole dose curve; as a rule, active = well fitted curve in the direction sought with a large enough effect; inconclusive = small, poorly fitted or top-dose-only effect, or another doubt; inactive = no such curve, though single readings can be large; an effect the other way counts as inactive or inconclusive.

For O=C(O)Cc1cn(-c2ccccc2)nc1-c1ccccc1 the results were USP2a block 0.6%, ATXN2 expr inh 10.9%, IL-1B inflam inh -5.5, S2 tox inactive and USP1-UAF1 inh -27.5%.
`Cc1nc(N2CCC(C)CC2)c2oc3ccccc3c2n1` gave USP2a block -0.4%, ATXN2 expr inh -26.8%, IL-1B inflam inh -15.3, S2 tox inactive and USP1-UAF1 inh -14.3%.
Screening CC(C)C1OC(c2cccc(NC(=O)c3cccs3)c2)OCC1(C)C (centres undefined) returned USP2a block 4.3%, ATXN2 expr inh -35.3%, IL-1B inflam inh -74.5*, S2 tox inactive and USP1-UAF1 inh -10.6%.
`CCCCn1c(CNC(=O)C23CC4CC(CC(C4)C2)C3)nnc1SCC(=O)Nc1ccc(F)cc1` gave ATXN2 expr inh inconclusive, S2 tox inconclusive and USP1-UAF1 inh -15.2%.
Screening C#CCOCCOCCOCCNc1nc(N2CCN(C(=O)CCCCCCCCCCNC(=O)[C@H](CCCCN)n3cc(CCO)nn3)CC2)nc(N2CCN(C(=O)CCCCCCCCCCNC(=O)[C@H](CCCN=C(N)N)n3cc(C[C@@H](C)CC)nn3)CC2)n1 returned USP2a block inconclusive, ATXN2 expr inh 20µM*, IL-1B inflam inh -98.1*, S2 tox 17.8µM* and USP1-UAF1 inh inconclusive.
O=C(CSc1ncnc2c1nnn2Cc1ccccc1F)NCC1CCCO1 (centres undefined) was read as USP2a block 0.4%, ATXN2 expr inh -20.3%, IL-1B inflam inh -90.1*, S2 tox inactive and USP1-UAF1 inh -15.1%.
For COc1ccc2cc3cc(C(=O)NCCCN4CCC(C)CC4)oc3nc2c1 the results were USP2a block -3.2%, ATXN2 expr inh -11.6%, IL-1B inflam inh -83.1*, S2 tox inactive and USP1-UAF1 inh -8.6%.
Screening Cc1cccc(NC(=O)c2nc[nH]c2C(=O)N[C@@H](Cc2ccccc2)C(=O)OC(C)(C)C)c1 returned USP2a block -14.3%, ATXN2 expr inh inconclusive, IL-1B inflam inh -57.7* and USP1-UAF1 inh inconclusive.
Cc1ccc(C(=O)O)cc1N1C(=O)c2cccc3c([N+](=O)[O-])ccc(c23)C1=O was read as USP2a block 8.3%, ATXN2 expr inh inconclusive, IL-1B inflam inh 0.0 and USP1-UAF1 inh inconclusive.
For CC1CCCN(c2ccc(C(=O)NCc3ccco3)cc2[N+](=O)[O-])C1 (centres undefined) the results were USP2a block 0.4%, ATXN2 expr inh 15.0%, IL-1B inflam inh -60.7*, S2 tox inconclusive and USP1-UAF1 inh -18.0%.
For CC1(C)CC(=O)C(C(O)c2ccccc2)C(C)(C)N1 (centres undefined) the results were USP2a block 0.5%, ATXN2 expr inh -19.3%, IL-1B inflam inh 24.7, S2 tox inactive and USP1-UAF1 inh -17.8%.
O=C(NCc1nnc2c3ccccc3c(-c3ccccc3)nn12)c1ccc(Cl)cc1 was read as USP2a block -1.9%, IL-1B inflam inh -96.6* and USP1-UAF1 inh -19.0%.
Screening CC(=O)N1c2ccc(S(=O)(=O)NCC3CCC(C(=O)Nc4ccc(C)cc4)CC3)cc2CC1C (centres undefined) returned USP1-UAF1 inh 20.3%.
Screening CCOc1ccc2c(c1)c(N=O)c(O)n2C returned USP2a block 8.4%, ATXN2 expr inh 4.7%, IL-1B inflam inh -63.9*, S2 tox inactive and USP1-UAF1 inh 5.6%.
`COc1ccccc1NC(=O)Cn1cc(C(=O)c2ccco2)c2ccccc21` gave USP2a block 0.0%, ATXN2 expr inh -5.6%, IL-1B inflam inh -50.0*, S2 tox inactive and USP1-UAF1 inh -3.0%.
Screening NC(=O)c1ccccc1NC(=O)/C=C/C(=O)O returned USP2a block 5.3%, ATXN2 expr inh -1.6%, IL-1B inflam inh 17.0, S2 tox inactive and USP1-UAF1 inh -16.4%.
`O=C(NN=Cc1c(O)ccc2ccccc12)c1ccc2c(c1)OCO2` gave USP2a block 3.4%, ATXN2 expr inh 3.16µM*, IL-1B inflam inh 169.5, S2 tox inactive and USP1-UAF1 inh -3.0%.
COc1ccc(CN(C)CC(O)COc2ccc(C(=O)c3ccccc3)cc2)c(OC)c1OC (centres undefined) was read as USP2a block -0.6%, ATXN2 expr inh 0.0%, IL-1B inflam inh -66.9*, S2 tox inconclusive and USP1-UAF1 inh -8.9%.
For COc1ccc(CCNc2ncnc3cc(OC)c(OC)cc23)cc1OC the results were USP2a block -0.2%, ATXN2 expr inh -30.4%[11.3 µM], IL-1B inflam inh -73.1*, S2 tox inactive and USP1-UAF1 inh -23.1%.
`CC(C)n1cnc2c(Nc3cccc(Cl)c3)nc(NCCCO)nc21` gave USP2a block 1.1%, ATXN2 expr inh -33.8%, IL-1B inflam inh -95.0*, S2 tox inconclusive and USP1-UAF1 inh -16.5%.
COc1ccc2c(=O)c(-c3ccccc3)coc2c1 was read as USP2a block -1.9%, ATXN2 expr inh 51.0%, IL-1B inflam inh -7.2, S2 tox inactive and USP1-UAF1 inh -8.5%.
Cc1cc(-c2n[nH]c(=S)n2/N=C/C(Cl)=C/c2ccccc2)n[nH]1 was read as USP2a block 2.6%, ATXN2 expr inh 35.9%, IL-1B inflam inh -96.9*, S2 tox inactive and USP1-UAF1 inh -23.3%.
For COc1ccc(N(CC(=O)Nc2cc(C)cc(C)c2)S(=O)(=O)c2ccccc2[N+](=O)[O-])c(OC)c1 the results were USP2a block -5.1%, ATXN2 expr inh 6.0%, IL-1B inflam inh 0.8, S2 tox inconclusive and USP1-UAF1 inh -29.0%.
Screening C#CC(CO)N(CCN(Cc1ccccc1)C(C#C)CO)Cc1ccccc1 (centres undefined) returned USP2a block -0.2%, ATXN2 expr inh 3.6%, IL-1B inflam inh -61.6*, S2 tox inactive and USP1-UAF1 inh -20.6%.
For CCc1c(Cl)nc(N)nc1Nc1ccccc1Cl the results were ATXN2 expr inh -9.3%, IL-1B inflam inh -1.7, S2 tox inactive and USP1-UAF1 inh inconclusive.
For O=C(CC(=O)Nc1cccc(F)c1)Nc1cccc(F)c1 the results were USP2a block 1.0%, ATXN2 expr inh 18.2%, IL-1B inflam inh 7.2, S2 tox inactive and USP1-UAF1 inh -3.2%.
For CCC(=O)N(CCC(Cc1ccccc1)c1ccco1)Cc1ccco1 (centres undefined) the results were USP2a block -2.8%, ATXN2 expr inh -31.1%, IL-1B inflam inh -29.5, S2 tox inactive and USP1-UAF1 inh -14.0%.
For COc1ccccc1NC(=O)COc1ccc(Br)cc1CO the results were USP2a block 6.8%, ATXN2 expr inh 2.7%, IL-1B inflam inh 4.5, S2 tox inactive and USP1-UAF1 inh -0.2%.
For Cc1cc(C)cc(OCC(=O)N/N=C/c2ccc([N+](=O)[O-])o2)c1 the results were USP2a block 0.0%, ATXN2 expr inh inconclusive, IL-1B inflam inh -63.6*, S2 tox inconclusive and USP1-UAF1 inh -20.8%.
Screening O=C(NCC(c1ccc2c(c1)OCO2)N1CCN(c2ccccc2F)CC1)c1ccccc1F (centres undefined) returned ATXN2 expr inh -15.1%, S2 tox inconclusive and USP1-UAF1 inh -18.4%.
For COc1ccc(C(=O)CN2C3=NCCCN3c3ccccc32)cc1OC the results were USP2a block 2.7%, ATXN2 expr inh -18.9%, IL-1B inflam inh -9.1, S2 tox inactive and USP1-UAF1 inh 2.2%.
For CC(C)C(=O)N1CCN(c2ccc(NC(=O)c3cccs3)cc2)CC1 the results were USP2a block -6.0%, ATXN2 expr inh 13.0%, IL-1B inflam inh inconclusive, S2 tox inactive and USP1-UAF1 inh -14.4%.
Screening Cc1c(C(=O)NCc2ccccc2Br)oc2c1-c1[nH]ncc1CC2 returned USP1-UAF1 inh -6.5%.
